Each structure is given as a SMILES string. The panel holds about 83,000 compounds, 20% with a hit somewhere; the sample as a whole holds those more often.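 Compound tested at a single concentration for 48 hours in 96-well plates; a percent growth value below 10 was scored as active.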 A number with no mark means an inactive call. Activity calls are given as the source filed them.

This assay concerns IGROV1 ovarian. As to the kind of experiment: NCI-60 one-dose screen, 48 h (100 = growth as untreated, 0 = no growth, -100 = all killed). Particulars: 10 µM unless noted. Here is the method: Growth inhibition of the IGROV1 human tumor cell line is measured as a screen for anti-cancer activity. Cells are grown in 96 well plates and exposed to the test compound for 48 hours. Compounds are tested at a single concentration, which is 10^-5 M for most compounds. The reported endpoint is percent growth (GI% or GIPRCNT), where numbers from 0 - 100% represent growth inhibition, and numbers from -100% - 0 represent cell death. For example, a value of 40 represents 60% growth inhibition. A value of 0 means no net growth occurred over the course of the experiment. A value of -40 indicates 40% of cells at the beginning of the experiment died by the end of the experiment. A value of -100 means all cells are dead at the end of the experiment.
NCI-60 Human Tumor Cell Lines Screen was performed using the standard one-dose NCI protocol, which is described in more detail at https://dtp.cancer.gov/discovery_development/nci-60/default.htm.
Compounds with GIPRCNT values below 10 were considered active. Activity score was based on GIPRCNT using the following formula: […]
Score is 0 for GIPRCNT values of 100 or above, 50 for GIPRCNT values of 0, and 100 for GIPRCNT values of -100.
Turning to `O=C(O)CCCCCNC(=O)OCc1ccccc1`, the growth was 93.9%.

For `C#CC(O)c1ccccc1` (stereo not given), the growth was 108%. Consider `CCOC(=N)CC(=O)Nc1cccc(C)c1Cl`, for which the growth is 104%. Consider `COc1cc(OC)c2cc(C(=O)c3ccc(C#N)cc3)c(=O)oc2c1`, for which the growth is 104%. Consider `O=S(=O)(OCCOS(=O)(=O)c1ccccc1)c1ccccc1`, for which the growth is 105%. As for `CC(=O)c1cccs1`, the growth was 110%. `Cc1ccccc1CC(N)C(=O)O` (stereo not given): the growth is 109%.

On to `Cc1ccc(S(=O)(=O)NC(=O)NCCSSCCNC(=O)NS(=O)(=O)c2ccc(C)cc2)cc1`, for which the growth was 101%.

Turning to `Nc1ccc2c(c1)Cc1cc(N)c(N)cc1-2`, the growth is 97.9%. With `O=c1n(CC2CO2)c(=O)n(CC2CO2)n1CC1CO1` (stereo not given) the figure was -4.87% (active). Consider `COc1ccc2c(ccc[n+]2C)c1`, for which the growth was 85.3%. Under `OCCNc1ccccc1` stands 110%. For the molecule `CC1CC(C)S(=O)(=O)C1` (stereo not given), the growth was 118%.

As for `O=C(CCl)Oc1ccc([N+](=O)[O-])cc1`, the growth is 106%. Regarding `O=C(Oc1ccccc1Cl)c1ccc(Cl)cc1Cl`, the growth was 108%. With `CC(=O)N(CCCCCCN(C(C)=O)C(C)=O)C(C)=O`, the growth was 108% [100 µM]. Under `Nc1c(Br)cc(O)c2c1C(=O)c1ccccc1C2=O` stands 56.3%. As to `Cc1ccc(N2C(=O)c3cccc4c(N)c(S(=O)(=O)O)cc(c34)C2=O)cc1`, the growth was 35.6%. With `NC(=S)N/N=C/c1ccc(Cl)cc1`, the growth is 107%. As to `CCOC(=O)c1ccc(C(C)(C)C)cc1`, the growth was 108%. For the molecule `O=Cc1c(O)c2ccccc2[nH]c1=O`, the growth was 104%.

With `CC(C)(C)[Si](C)(C)OCC1OC(n2cnc3c(N)ncnc32)CC1OS(C)(=O)=O` (stereo not given), the growth was 114%. Turning to `CCCCCC/C=C\CCCCCCCCCc1cc(O)cc(OC)c1O`, the growth was -45.4% (active). Consider `CCOC(=O)/C(C)=C\c1ccc(OC)c(OC)c1`, for which the growth was 105%. With `CCC(/C=C\C(C)=O)CC` the figure was 115%. Consider `O=C(O)c1ccc([N+](=O)[O-])cc1S(=O)(=O)O`, for which the growth is 108%.

With `CN(C)c1ccc2nc3ccc(=[N+](C)C)cc-3oc2c1`, the growth is 5.34% (active).

Regarding `CC(=O)/C(C)=N\OC(=O)Nc1ccccc1`, the growth was 103%.

Regarding `Nc1ncnc2c1ncn2C1OC(CO)C2OC21` (stereo not given), the growth was 111%. With `CC(C)=CCC[C@@H](C)[C@H]1CC[C@@]2(C)C3=C(CC[C@]12C)[C@@]1(C)CC[C@H](O)C(C)(C)[C@@H]1CC3` the figure was 115%; with `Cc1cc(Nc2ccc3c(c2)OCO3)c2cc3c(cc2n1)OCO3`, -37.2% (active). Turning to `C=CCc1cc(OC)c(OC)c(OC)c1`, the growth is 110%.

For the molecule `Cc1cc2c3ccc(C)[n+](C)c3ccc2n1C`, the growth is 54.7%. Consider `CCCCn1cnc2c(=O)[nH]cnc21`, for which the growth is 115%. Under `CSc1cnc2ccccc2n1` stands 104%; under `CCOc1ccc(C(=O)NCC(C)C)cc1`, 110%; under `CCOC(C=O)OCC`, 108%. With `Cc1cc(NC(=O)c2ccccc2)c(Cl)cc1N` the figure was 33.3%. In the case of `O=C(O)Cc1ccc(Cl)cc1`, the growth was 109%. Turning to `Nc1ccc(F)c(Cl)c1F`, the growth is 116%.

Values taken from PubChem BioAssay (NCI).
